# From PubChem BioAssay AID540276 (National Center for Advancing Translational Sciences (NCATS), 2011)
# Among all 300,000 compounds or so, about 5,400 (1.8%) were called active. Not shown: some 28% with an inconclusive outcome. Calls come from the whole dose curve; tested in HEK293 cells. Many of the other results were omitted from the sample, so actives are more common in it than they were. Non-standard residues stand in square brackets, D forms with d. Residues, ends and D or L forms follow the SMILES beside them. ξ: configuration not given here. Ac5c = NC1(C(=O)O)CCCC1; ξS = NC(CO)C(=O)O
# Assay: qHTS for inhibitors of binding or entry into cells for Marburg Virus
# Conditions: Marburg virus pseudotyped entry inhibition, cell reporter; series mostly up to 37.8 µM; activity change, negative = inhibition: at the top concentration
# % is set by controls: 0 for no effect and ±100 for the full control effect; potency is the fitted concentration of half-maximal effect.
Structure (SMILES),"activity change, negative = inhibition",Potency
Cc1noc(COc2ccccc2OCC(O)CNC(C)(C)C)n1 (centres undefined),-7.5% (inactive),
O=C(COC(=O)c1cccs1)Nc1ccccc1Cl,17.9% [at 46.1 µM] (inactive),
CCc1noc(C)c1C(=O)N1CCCC(N2CCN(c3ccc(F)cc3)CC2)C1 (centres undefined),1.5% (inactive),
COc1ccccc1NC(=O)N(O)C1(C#N)CCCCC1,-15.2% (inactive),
O=[N+]([O-])c1ccccc1OCCCCN1CCCCC1,,inactive
CC(=O)Nc1cccc(NC(=O)c2c(-c3ccccc3)noc2C)c1,-18% (inactive),
Cc1ccc2nc(Nc3ccccc3O)nc(-c3ccccc3)c2c1,7.83% (inactive),
CCCN1CCN(C(=O)CCCNC(=O)c2ccc(Cl)cc2)CC1,-21.4% [at 46.1 µM] (inactive),
CC(=O)c1cccc(-c2ccc(CN3C(CC(C)C)C(=O)N(Cc4cn(CC5CCCCC5)nn4)CCS3(=O)=O)cc2)c1 (centres undefined),0.481% (inactive),
Cc1ccc(-n2c(-c3ccc([N+](=O)[O-])cc3)nc3ccccc3c2=O)cc1,-30.2% [at 46.1 µM] (inactive),
COc1cccc(-c2nc3cc(C)ccc3o2)c1,,6.31 µM (active)
CC(=O)c1ccc(N2CCN(C(=O)CCc3ccccc3)CC2)cc1,27.7% (inactive),
COc1ccc(OC)c(NC(=O)COC(=O)Cc2ccsc2)c1,2.26% (inactive),
Cc1cnc(NC(=O)CSc2nnc(-c3ccc(Cl)cc3Cl)n2N)s1,0% (inactive),
COc1ccc(S(=O)(=O)N2CCN(c3cnccn3)CC2)cc1,-12.3% (inactive),
COCCN(CCOC)C(=S)Nc1ccccc1Cl,-0.33% [at 46.1 µM] (inactive),
O=C(c1ccccc1)c1ccc(OCC(O)CN2CCCC2)cc1 (centres undefined),-24% [at 46.1 µM] (inactive),
Cc1ccc(Nc2nc(-c3ccc(O)cc3O)cs2)nc1,,4.47 µM (active)
NNC(=O)c1ccc(Cl)cc1Cl,5.31% (inactive),
CC1CCN(C(=O)C2CCN(S(=O)(=O)N3CCC4(CC3)OCCO4)CC2)CC1,5.15% [at 46.1 µM] (inactive),
O=C1CC(c2ccccc2)C(=O)N2C(=O)CC(c3ccccc3)C(=O)N12 (centres undefined),1.53% [at 46.1 µM] (inactive),
c1ccc2c(c1)C(=NC1CCCCC1)NC2=NC1CCCCC1,,5.8 µM (active)
CN1CCOC1c1ccc(C2OCCN2C)cc1 (centres undefined),1.02% (inactive),
CN(C)c1ccc(NC(=S)N(CCc2ccccc2)C2CC(=O)N(c3c(Cl)cccc3Cl)C2=O)cc1 (centres undefined),,4.47 µM (active)
O=C(CC(O)(C(F)(F)F)C(F)(F)F)Nc1ccc(Cl)c(Cl)c1,,3.26 µM (active)
O=C(OCC(=O)N1CCCCCC1)c1ccc(Br)c(S(=O)(=O)N2CCOCC2)c1,-2.16% (inactive),

Structure (SMILES),"activity change, negative = inhibition",Potency
O=C(NC(Nc1nc2ccc([N+](=O)[O-])cc2s1)(C(F)(F)F)C(F)(F)F)c1ccccc1,,0.517 µM (active)
CC(C)c1ccc(/C=C/C(=O)NCCCN2CCOCC2)cc1,-28.2% (inactive),
Cc1cc(C(=O)N/N=C/c2ccccn2)c2ccccc2n1,12.2% [at 46.1 µM] (inactive),
Cc1nnc(SCC(=O)N2c3ccccc3C(C)(c3ccc(Cl)cc3)CC2(C)C)s1 (centres undefined),,10 µM (active)
CCCn1c(NCc2ccccc2F)nc2ccccc21,8.16% [at 46.1 µM] (inactive),
CC(C)(C)NCc1cc(Br)ccc1OC1CCCC1,,23.1 µM (active)
COc1ccc(/C=N/Nc2nc(-c3ccc(C)cc3)c(C#N)c(=O)[nH]2)cc1,-0.691% (inactive),
O=S(=O)(Nc1ccccc1)c1ccc(NS(=O)(=O)c2cccs2)cc1,-21.5% [at 46.1 µM] (inactive),
COc1cc(NC(=O)CSc2ccc(-c3cccnc3)nn2)cc(OC)c1,-7.05% (inactive),
O=C(Nc1ccccc1N1CCN(c2ccccc2)CC1)c1cccc(F)c1,1.52% (inactive),
CCc1ccc(CNC(=O)c2cc3c(=O)n(CC)c4ccccc4c3s2)cc1,-0.8% [at 46.1 µM] (inactive),
Cc1cc(N2CCN(Cc3ccc4c(c3)OCO4)CC2)n2ncnc2n1,6.99% (inactive),
Cc1cccc(NC(=O)C2CCN(S(=O)(=O)c3c(C)noc3/C=C/c3ccco3)CC2)c1,2.11% [at 46.1 µM] (inactive),
S=c1[nH]nc(-c2cccnc2)n1/N=C/C(Cl)=C\c1ccccc1,-0.821% (inactive),
CCn1nnc2cc(C(=O)Nc3ccc(C(=O)OC(C)C)cc3)ccc21,-7.15% (inactive),
CCOC(=O)C(CO)NC(=O)C1(NC(C)=O)CCCC1 (centres undefined) (Ac-[Ac5c]-[ξS]-OEt),6.4% [at 46.1 µM] (inactive),
COC(CNC(=O)c1ccc2c(c1)ncn2-c1cc(C)cc(C)c1)OC,0.48% [at 46.1 µM] (inactive),
COc1ccc(S(=O)(=O)N2CCN(CC(=O)N3CCOCC3)CC2)cc1OC,-5.82% (inactive),
CN(C)/N=C/c1cn(-c2ccccc2)nc1-c1cccnc1,10.5% [at 46.1 µM] (inactive),
COc1cc(OC)cc(-c2c(-c3cccs3)c3cc(-c4ccc(OC)cc4F)ccc3n2C)c1,-2.74% (inactive),
COc1ccc(Nc2cc(C)nc(-n3nc(C)cc3C)n2)cc1,,1.3 µM (active)
Cc1cc(-c2n[nH]c(=S)n2/N=C/C(Br)=C/c2ccccc2)n[nH]1,,10 µM (active)
COCCNC(=O)COc1ccc(N(C)S(=O)(=O)c2ccc3ccccc3c2)cc1,9.59% [at 46.1 µM] (inactive),
O=C(CSc1nc2ccccc2c(=O)n1CCCO)N1CCc2ccccc21,-0.197% (inactive),
COC(=O)CN(C(=S)Nc1ccc(Cl)cc1)C1CC(=O)N(c2ccc(OC)cc2)C1=O (centres undefined),13.8% (inactive),
CCOc1cc(CNn2c(C)nnc2SCC(=O)NC(C)(C)C)ccc1OCC(=O)NC(C)(C)C,8.16% [at 46.1 µM] (inactive),

Structure (SMILES),"activity change, negative = inhibition",Potency
O=C(C1CC(=O)N(c2ccc(Br)cc2)C1)N1CCCC1 (centres undefined),1.98% (inactive),
O=C(COc1ccc([N+](=O)[O-])cc1Cl)Nc1ccc2[nH]c(=O)[nH]c2c1,-2.16% [at 46.1 µM] (inactive),
CCCCN1C2CCC1CC(OC(c1ccc(F)cc1)c1ccc(F)cc1)C2 (centres undefined),,3.55 µM (active)
CC(C)c1ccc(S(=O)(=O)N2CCN(C(=O)CN3C(=O)NC(C)(c4ccccc4)C3=O)CC2)cc1 (centres undefined),0.605% (inactive),
c1ccc2cc3c(NCCN4CCOCC4)ccnc3cc2c1,,3.66 µM (active)
Cc1ccc(C)c(C(C)NC(=O)C2CCCO2)c1 (centres undefined),-16.9% [at 46.1 µM] (inactive),
CCOC(=O)CC1=C(C(=O)OCC)[C@H](c2cc(OC)c(OC)cc2OC)C(C#N)=C(N)O1,0.118% (inactive),
COc1ccc(-c2csc(NC(=O)COC(=O)Cc3ccc(Cl)cc3Cl)n2)cc1,-5.49% (inactive),
C[C@]12CC[C@H](O)CC1=CCC1C2CC[C@@]2(C)C1CC[C@@H]2NC(=O)CCC(=O)O (some centres undefined),3.4% (inactive),
CC(C)(C)NC(=O)NC(=O)COC(=O)Cc1ccc(Cl)cc1Cl,-0.511% [at 46.1 µM] (inactive),
C=C(C)C(=O)Nc1cccc(C(C)=O)c1,-7.5% (inactive),
COc1ccc(CNC(=O)C(C)NCc2ccccc2Cl)cc1 (centres undefined),-8.02% (inactive),
COc1ccc(C)cc1N(CC(=O)N1CCCC1)S(=O)(=O)c1ccccc1,4.32% [at 46.1 µM] (inactive),
COc1cccc(CNC(=O)CCC2CCCN(C(=O)c3ccc(F)c(Cl)c3)C2)c1 (centres undefined),2.45% (inactive),
CS(=O)(=O)Nc1ccc(C2=NN(S(C)(=O)=O)C(c3cccs3)C2)cc1 (centres undefined),15.1% (inactive),
COc1ccc(CC(=O)Nc2ccc3c(c2)CCC3)cc1S(=O)(=O)N1CCOCC1,-5.43% (inactive),
CC(=O)C1=C(C)NC(=O)NC1c1ccc2c(c1)OCO2 (centres undefined),2.27% [at 46.1 µM] (inactive),
NC(=O)Nc1cccc(C(F)(F)F)c1,-9.89% (inactive),
Cc1ccsc1C(=O)NNC(=O)COc1ccc(Br)cc1,1.92% (inactive),
C=CCOc1cccc(CNCc2cccnc2)c1,15.2% [at 46.1 µM] (inactive),
CCOC(=O)C1=C(CN2CCCCCC2)NC(=O)NC1c1cccc([N+](=O)[O-])c1 (centres undefined),-3.93% [at 46.1 µM] (inactive),
CC(=O)Oc1cccc(C(=O)Nc2ccccc2NC(=O)c2cccc(OC(C)=O)c2)c1,0.627% (inactive),
CN1CCN(c2cc(N3CCNCC3)ccc2[N+](=O)[O-])CC1,,5.01 µM (active)
CCOc1ccc(CCNC(=O)Cn2nc(CC)n3c(cc4sc(CC)cc43)c2=O)cc1OCC,15.5% [at 46.1 µM] (inactive),
O=[N+]([O-])c1ccc(NS(=O)(=O)c2ccccc2)c(Cl)c1,,11.2 µM (active)
COc1ccc(CCNC(=O)CCc2ccccc2O)cc1OC,-7.5% [at 46.1 µM] (inactive),

Structure (SMILES),"activity change, negative = inhibition",Potency
CC(C)=CCCC(C)=CCN1C(=O)[C@]2(OCCC=C[C@H]2C)c2ccccc21,2.91% [at 14.2 µM] (inactive),
COC(=O)c1ccc(CSc2nc3ccccc3c(=O)n2-c2cccc(OC)c2)o1,-26.9% (inactive),
C=CCNC(=O)C1CC2c3ccccc3C1c1ccccc12 (centres undefined),1.85% (inactive),
CCc1ccc2oc(-c3ccc(N)cc3)nc2c1,,5.17 µM (active)
CCCOc1ccc(Cn2ccnc2)cc1[N+](=O)[O-],1% (inactive),
C/C(=N\NC(=O)Cc1ccc(Cl)cc1)c1ccccn1,,3.26 µM (active)
Cc1cc(C)nc(Nc2cc([N+](=O)[O-])ccc2C)n1,-0.158% [at 46.1 µM] (inactive),
CCOc1ccc(NC(=O)CN(C)C(=O)Cc2sc(C)nc2-c2ccc(F)cc2)cc1OCC,,inactive
FC(F)(F)Oc1ccc(NC(=S)NCc2ccccc2)cc1,,11.2 µM (active)
O=C(CN1CCN(C(=O)C2CCCO2)CC1)Nc1c(Cl)cccc1Cl (centres undefined),3.63% (inactive),
Cc1cccc(N=C2NN=C(c3c[nH]c4ccccc34)CS2)c1,-28.3% (inactive),
Cc1nc(N)nc(Cl)c1CCC1OCCO1,0.143% [at 46.1 µM] (inactive),
Cc1ccccc1N1CC(C(=O)Nc2nnc(SCCC3OCCO3)s2)CC1=O (centres undefined),-24.4% (inactive),
Cc1cc(C)c(S(=O)(=O)N2CCCC2CNC(=O)c2ccc3c(c2)OCO3)c(C)c1 (centres undefined),17.5% (inactive),
COc1ccc(N2CC(NS(=O)(=O)c3ccc4ccccc4c3)CC2=O)cc1 (centres undefined),-21.3% [at 46.1 µM] (inactive),
COc1ccc(CCNC(=O)c2c(C)nn(-c3ccccc3)c2Cl)cc1,-21.4% (inactive),
O=C1C=C(NS(=O)(=O)c2ccccc2)C(=O)c2ccccc21,-2.09% [at 46.1 µM] (inactive),
CC1CCCCC1NC(=O)Cn1c(=O)cnc2ccccc21 (centres undefined),14.6% [at 46.1 µM] (inactive),
COc1cc2[nH]c(=S)n(Cc3ccc(C)o3)c(=O)c2cc1OC,-7.92% (inactive),
CC(=O)NCCC(=O)Nc1nc(-c2ccc3c(c2)OCCO3)cs1,-1.66% [at 46.1 µM] (inactive),
CCOC(=O)C1CCN(C(=O)CN2C(=O)c3cccnc3Oc3ccc(C)cc32)CC1,17.4% [at 46.1 µM] (inactive),
CC(=O)OCC(=O)C1(O)CCC2C3CC(C)C4=CC(=O)CCC4(C)C3C(O)CC21C (centres undefined),-12.6% [at 46.1 µM] (inactive),
COc1ccc(CC(=O)Nc2nc(-c3ccc(F)c(F)c3)cs2)cc1OC,,10 µM (active)
NC(=O)Cn1cc(/C=N\NS(=O)(=O)c2ccccc2)c2ccccc21,-7.13% [at 46.1 µM] (inactive),
COc1cc(CC(=O)Nc2nc(-c3ccc(F)c(F)c3)cs2)cc(OC)c1OC,,7.94 µM (active)
Cc1ccc(/C=N/NC(=O)COc2ccccc2-c2ccccc2)cc1,,1.3 µM (active)
